# Test results from PubChem BioAssay (EPA / NIEHS).
# The source made the active and inactive calls. How the source made its calls: active means hit-call score of the fitted dose curve at least 0.9, where 1 is the maximum; inactive means score below 0.9.
# Key:
# [1] = ATG_NFI_CIS: Attagene CIS-FACTORIAL HepG2 Assay for human Nuclear Factor I (NFI) (AID 2282989); details: HepG2 cis-regulatory reporter, NFI response element transcription; actives raise or lower the signal
# In short: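 Multiplexed cis-reporter system in human HepG2 cells reports native TF activity as reporter mRNA induction 24 h post-dose. Fragments labelled with 6-FAM, HpaI-digested and resolved by capillary electrophoresis; activity fitted both directions versus DMSO.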
# [2] = ATG_NF_kB_CIS: Attagene CIS-FACTORIAL HepG2 Assay for human Nuclear Factor Kappa B (NF-kB) (AID 2282991); details: HepG2 Attagene cis-factorial NF-kB reporter mRNA; actives raise or lower the signal
# In short: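 Read-out: reporter transcript levels quantified by RT-PCR plus capillary electrophoresis of 6-FAM-labelled, HpaI-cut fragments. Transfected HepG2 cells, 24 h compound exposure, endogenous NF-kB-driven cis element; gain or loss scored versus DMSO.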
# [3] = ATG_NRF2_ARE_CIS: Attagene CIS-FACTORIAL HepG2 Assay for human Nuclear Factor Erythroid 2 Related Factor 2 (NFR2) response to Antioxidant Response Elements (ARE) (AID 2282992); details: HepG2 Attagene ARE/NRF2 reporter, transcription factor activity; actives raise or lower the signal;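 on AC50: reporter mRNA level measured by RT-PCR and capillary electrophoresis fluorescence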
# In short: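 Cis-factorial assay: transfected HepG2 reporter library, 24 h dosing, mRNA readout via RT-PCR/CE; DMSO-referenced bidirectional analysis.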
# [4] = ATG_Oct_MLP_CIS: Attagene CIS-FACTORIAL HepG2 Assay for human Octamer-Binding Transcription Factor (Oct) (AID 2282993); details: HepG2 Attagene cis-factorial Oct reporter, mRNA; actives raise or lower the signal
# In short: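 After 24 h compound exposure, transfected HepG2 cells were lysed for total RNA; reporter-specific cDNA was PCR-amplified, fluorescently labelled and sized by capillary electrophoresis. Bidirectional curve fitting used DMSO as baseline.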
# [5] = molecular target: Cellular tumor antigen p53 (Homo sapiens) (UniProt P04637); experiment: ATG_p53_CIS: Attagene CIS-FACTORIAL HepG2 Assay for human p53 Transcription Factor (AID 2282994); details: HepG2 p53 cis-element reporter, Attagene mRNA; actives raise or lower the signal
# Chain of Cellular tumor antigen p53 (Homo sapiens) (P04637 whole entry, looked up): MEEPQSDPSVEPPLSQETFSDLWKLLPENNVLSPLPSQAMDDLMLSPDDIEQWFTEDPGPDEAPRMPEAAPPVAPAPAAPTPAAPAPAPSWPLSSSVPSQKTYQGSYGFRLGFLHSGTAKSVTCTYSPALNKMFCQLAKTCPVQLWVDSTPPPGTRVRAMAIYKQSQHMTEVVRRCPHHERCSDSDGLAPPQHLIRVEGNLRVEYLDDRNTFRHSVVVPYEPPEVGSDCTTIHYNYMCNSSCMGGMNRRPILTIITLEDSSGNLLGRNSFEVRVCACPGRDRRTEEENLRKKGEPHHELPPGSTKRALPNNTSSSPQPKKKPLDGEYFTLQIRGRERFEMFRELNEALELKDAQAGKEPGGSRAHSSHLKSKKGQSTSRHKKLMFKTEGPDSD
# In short: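 Using HepG2 hepatoma cells carrying cis-acting multiplexed reporters, mRNA induction is detected after a 24 h exposure. Gain- and loss-of-signal responses are fitted relative to DMSO-treated cells.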
# [6] = molecular target: Myc proto-oncogene protein (Homo sapiens) (UniProt P01106); experiment: ATG_Myc_CIS: Attagene CIS-FACTORIAL HepG2 Assay for human Myelocytomatosis (Myc) Proto-Oncogene Transcription Factor (AID 2282990); details: HepG2, Attagene cis-reporter transcription factor activity; actives raise or lower the signal
# Chain of Myc proto-oncogene protein (Homo sapiens) (P01106 whole entry, looked up): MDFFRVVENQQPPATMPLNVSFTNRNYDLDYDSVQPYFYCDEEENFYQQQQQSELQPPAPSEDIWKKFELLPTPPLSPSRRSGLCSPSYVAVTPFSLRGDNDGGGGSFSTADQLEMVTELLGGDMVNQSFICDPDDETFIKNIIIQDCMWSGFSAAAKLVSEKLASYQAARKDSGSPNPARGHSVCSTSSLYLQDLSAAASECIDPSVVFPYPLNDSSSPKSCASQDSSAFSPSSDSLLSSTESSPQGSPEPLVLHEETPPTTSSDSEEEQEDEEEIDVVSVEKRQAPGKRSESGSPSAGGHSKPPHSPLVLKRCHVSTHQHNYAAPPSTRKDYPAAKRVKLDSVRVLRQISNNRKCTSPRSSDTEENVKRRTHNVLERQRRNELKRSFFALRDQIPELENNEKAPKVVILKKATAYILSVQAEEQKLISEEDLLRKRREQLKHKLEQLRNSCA
# In short: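 HepG2, transient MRTU transfection (cis promoters, endogenous TFs); 24 h dosing; TriZol RNA → oligo(dT) RT → PCR → 6-FAM primer extension → HpaI cut → CE. Bidirectional fit vs DMSO.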
# [7] = BSK_3C_TissueFactor: BioMAP Diversity Plus: 3C Assay for Tissue Factor Biomarker Activity (AID 2282997); details: BioMAP 3C HUVEC, tissue factor biomarker readout; actives raise or lower the signal
# In short: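 HUVEC were treated 24 h, then surface tissue factor measured by ELISA and fitted bidirectionally against DMSO. Parallel SRB total-protein staining assessed overt cytotoxicity at the same time point.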
# [8] = BSK_3C_uPAR: BioMAP Diversity Plus: 3C Assay for Urokinase-type plasminogen activator receptor (uPAR) Biomarker Activity (AID 2282998); details: BioMAP 3C HUVEC, uPAR biomarker ELISA; actives raise or lower the signal
# In short: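 Values derive from bidirectional curve fitting relative to DMSO, which served as baseline of activity. uPAR was measured by ELISA in human umbilical vein endothelial primary cultures 24 h after compound addition.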
# [9] = BSK_3C_VCAM1: BioMAP Diversity Plus: 3C Assay for Vascular cell adhesion molecule 1 (VCAM1) Biomarker Activity (AID 2282999); details: BioMAP 3C HUVEC, VCAM1 ELISA, cytokine-stimulated; actives raise or lower the signal
# In short: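 Endothelial cells from human umbilical vein are treated with test chemical. At 24 h, VCAM-1 is measured by ELISA, and responses in either direction are fitted relative to DMSO.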
# [10] = BSK_4H_Eotaxin3: BioMAP Diversity Plus: 4H Assay for Eotaxin 3 Biomarker Activity (AID 2283000); details: primary human endothelial cells (HUVEC); actives raise or lower the signal;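 on outcome: CCL26 protein level quantified by ELISA in parallel with SRB cytotoxicity check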
# In short: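 Eotaxin-3 (CCL26) levels were measured by ELISA in HUVEC primary cultures 24 h post-dosing. Gain or loss of signal was fitted in both directions, with DMSO serving as baseline and negative control.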
smiles,measurement,setting,value
c1ccc(CCCc2ccncc2)cc1,outcome,[1],inactive
same,outcome,[2],inactive
same,AC50,[3],45.4 µM (active)
same,outcome,[4],inactive
same,outcome,[5],inactive
CC[C@H]1OC(=O)[C@H](C)[C@@H](O[C@H]2C[C@@](C)(OC)[C@@H](O)[C@H](C)O2)[C@H](C)[C@@H](O[C@@H]2O[C@H](C)C[C@H](N(C)C)[C@H]2O)[C@](C)(O)C[C@@H](C)C(=NOCOCCOC)[C@H](C)[C@@H](O)[C@]1(C)O,outcome,[6],inactive
same,outcome,[2],inactive
same,outcome,[3],inactive
same,outcome,[4],inactive
C[C@]12CCC(=O)C=C1CC[C@@H]1[C@@H]2C(=O)C[C@@]2(C)[C@H]1CC[C@]2(O)C(=O)CO,outcome,[6],inactive
same,outcome,[2],inactive
same,outcome,[3],inactive
same,outcome,[4],inactive
same,outcome,[5],inactive
CC(C)CCCC(C)CC=O (stereo not given),outcome,[6],inactive
same,outcome,[2],inactive
same,outcome,[3],inactive
O=Cc1ccc(CO)o1,outcome,[6],inactive
same,outcome,[3],inactive
same,outcome,[4],inactive
same,outcome,[5],inactive
CC(=O)c1ccc[nH]1,outcome,[6],inactive
same,outcome,[2],inactive
same,outcome,[3],inactive
same,outcome,[4],inactive
same,outcome,[5],inactive
O=C1c2cccc(O)c2C(=O)c2c(O)cc(CO)cc21,outcome,[6],inactive
same,AC50,[3],6.09 µM (active)
same,outcome,[4],inactive
same,outcome,[5],inactive
Cc1cccc(C(=O)O)c1,outcome,[6],inactive
same,outcome,[2],inactive
same,outcome,[3],inactive
same,outcome,[4],inactive
same,outcome,[5],inactive
OCCc1ccncc1,outcome,[6],inactive
same,outcome,[2],inactive
same,outcome,[3],inactive
same,outcome,[4],inactive
CCC(C)OC(=O)c1ccc(O)cc1 (stereo not given),outcome,[6],inactive
same,outcome,[2],inactive
same,AC50,[3],100 µM (active)
same,outcome,[4],inactive
same,outcome,[5],inactive
COC(=O)C1=C(C)NC(C)=C(C(=O)OCC(C)C)C1c1ccccc1[N+](=O)[O-] (stereo not given),outcome,[6],inactive
same,outcome,[2],inactive
same,outcome,[3],inactive
same,outcome,[4],inactive
same,outcome,[5],inactive
Cc1cccc(N)n1,outcome,[6],inactive
same,outcome,[3],inactive
same,outcome,[4],inactive
same,outcome,[5],inactive
Nc1cccc(C(F)(F)F)c1,outcome,[6],inactive
same,outcome,[3],inactive
same,outcome,[4],inactive
same,outcome,[5],inactive
C=CC=CC=CCCCCC,outcome,[6],inactive
same,outcome,[2],inactive
same,AC50,[3],20 µM (active)
same,outcome,[4],inactive
same,outcome,[7],inactive
same,outcome,[8],inactive
same,outcome,[9],inactive
same,outcome,[10],inactive
Cc1ccc(OC(=O)CC(C)C)cc1,outcome,[6],inactive
same,outcome,[3],inactive
N#[N+]c1ccc2c(S(=O)(=O)[O-])cccc2c1O,outcome,[6],inactive
same,outcome,[2],inactive
same,outcome,[3],inactive
same,outcome,[4],inactive
same,outcome,[5],inactive
same,outcome,[7],inactive
same,outcome,[8],inactive
same,outcome,[9],inactive
same,outcome,[10],inactive
OC1CCCC1,outcome,[6],inactive
same,outcome,[2],inactive
same,outcome,[3],inactive
same,outcome,[4],inactive
CCCCCCCCCCCSCC(=O)O,outcome,[6],inactive
same,outcome,[2],inactive
same,outcome,[3],inactive
same,AC50,[4],79.2 µM (active)
CCCCC(CC)COC(=O)c1ccccc1 (stereo not given),outcome,[2],inactive
same,outcome,[3],inactive
same,outcome,[4],inactive
CC(C)CCCCCOC(=O)CCS,outcome,[6],inactive
same,outcome,[2],inactive
same,outcome,[3],inactive
same,outcome,[4],inactive
same,outcome,[5],inactive
CC(=O)OCc1ccco1,outcome,[6],inactive
same,outcome,[2],inactive
same,AC50,[3],45.3 µM (active)
same,outcome,[4],inactive
CCC(Cc1ccccc1)(C(=O)c1ccc(N2CCOCC2)cc1)N(C)C (stereo not given),outcome,[6],inactive
same,outcome,[2],inactive
same,AC50,[3],37.2 µM (active)
same,outcome,[4],inactive
OCCN(CCO)c1ccccc1,outcome,[6],inactive
same,outcome,[2],inactive
same,outcome,[3],inactive
same,outcome,[4],inactive
same,outcome,[5],inactive
CC1=CC[C@H](C(C)C)C=C1,outcome,[6],inactive
same,AC50,[3],27.7 µM (active)
same,outcome,[4],inactive
CC/C=C\C/C=C\C/C=C\CCCCCCCC(=O)O,outcome,[6],inactive
same,AC50,[3],48.2 µM (active)
same,outcome,[4],inactive
O=c1n(CCO)c(=O)n(CCO)c(=O)n1CCO,outcome,[6],inactive
same,outcome,[2],inactive
same,outcome,[3],inactive
same,outcome,[4],inactive
same,outcome,[5],inactive
CC(C)CC(O)Cc1ccccc1 (stereo not given),outcome,[6],inactive
same,AC50,[3],41.9 µM (active)
same,outcome,[4],inactive
same,outcome,[5],inactive
NC(=O)N=NC(N)=O,outcome,[6],inactive
same,outcome,[2],inactive
same,outcome,[3],inactive
same,outcome,[4],inactive
same,outcome,[5],inactive
O=C(O)C(c1ccc(Cl)cc1)c1ccc(Cl)cc1,outcome,[6],inactive
same,outcome,[2],inactive
same,outcome,[3],inactive
same,outcome,[4],inactive
COCc1c(C(C)C)nc(C(C)C)c(/C=C/[C@@H](O)C[C@@H](O)CC(=O)O)c1-c1ccc(F)cc1,outcome,[6],inactive
same,outcome,[2],inactive
same,outcome,[3],inactive
same,outcome,[4],inactive
same,outcome,[5],inactive
same,AC50,[7],5.66 µM (active)
same,AC50,[8],0.0342 µM (active)
same,outcome,[9],inactive
same,AC50,[10],0.0266 µM (active)
CCCCC/C=C\C/C=C\CCCCCCCC(=O)OC,outcome,[6],inactive
same,AC50,[2],37 µM (active)
same,AC50,[3],32.5 µM (active)
same,outcome,[4],inactive
same,AC50,[5],180 µM (active)
same,AC50,[7],20 µM (active)
same,AC50,[8],33.7 µM (active)
same,AC50,[9],30 µM (active)
same,AC50,[10],34 µM (active)
COc1cc(NC(=O)CC(C)=O)c(OC)cc1Cl,outcome,[6],inactive
same,outcome,[3],inactive
same,outcome,[4],inactive
same,outcome,[5],inactive
CC1(C)S[C@@H]2[C@H](NC(=O)COc3ccccc3)C(=O)N2[C@H]1C(=O)O,outcome,[6],inactive
same,outcome,[2],inactive
same,outcome,[3],inactive
same,outcome,[4],inactive
same,outcome,[5],inactive
COc1ccc2nc(N)sc2c1,outcome,[6],inactive
same,AC50,[3],13.9 µM (active)
same,outcome,[4],inactive
same,outcome,[7],inactive
same,outcome,[8],inactive
same,outcome,[9],inactive
same,outcome,[10],inactive
CC(CC=O)CCCC(C)(C)O (stereo not given),outcome,[2],inactive
same,outcome,[3],inactive
same,outcome,[4],inactive
O=C1Nc2ccccc2C1(c1ccc(O)cc1)c1ccc(O)cc1,outcome,[6],inactive
same,AC50,[3],178 µM (active)
same,AC50,[4],22.4 µM (active)
CC(=O)Oc1ccc(C(C)=O)cc1,outcome,[6],inactive
same,outcome,[3],inactive
same,outcome,[4],inactive
same,outcome,[5],inactive
CCCCCCCCCCCCCOP(=O)(O)O,outcome,[6],inactive
same,outcome,[2],inactive
same,outcome,[3],inactive
same,outcome,[4],inactive
same,outcome,[5],inactive
O=C(OCC1CCC2OC2C1)C1CCC2OC2C1 (stereo not given),outcome,[6],inactive
same,outcome,[2],inactive
same,outcome,[3],inactive
same,outcome,[4],inactive
same,outcome,[5],inactive
CCCCCCCCCCCCCCCC[n+]1ccccc1,AC50,[6],20 µM (active)
same,outcome,[3],inactive
same,AC50,[5],20.4 µM (active)
CCCc1ccc(OC)cc1,outcome,[6],inactive
same,outcome,[2],inactive
same,outcome,[3],inactive
same,outcome,[4],inactive
